The values that follow come from PubChem BioAssay.

Assay [1] is described as follows: liver-stage malaria parasite growth inhibition, primary screen, cell-based, HepG2, luciferase luminescence, HepG2 viability (AID 624349; in the data active means parasite load remaining mostly below about 12%, no sharp cut-off; inactive means mostly above about 10%;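 further: 100% = mean of DMSO negative control wells on the same plate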). As to conditions: P. berghei liver stage in HepG2, luciferase luminescence, concentration not given here; parasite load remaining: stronger effect = lower value; viability: measured here: HepG2 viability without parasites.
The nature of assay [2]: Cy5 fluorescence interference with SSB-bound oligo, artefact control for HCV NS3 helicase inhibitor project, biochemical, NIH Clinical Collection, E. coli SSB (AID 743268).
In assay [3] the test system is Hepatitis C virus NS3 helicase. Nature of the assay: HCV NS3 helicase inhibitors, primary screen, biochemical, fluorescence polarization, NIH Clinical Collection (AID 743270). As to conditions: NS3 helicase binding to Cy5-dT15 DNA, stronger effect = higher value, concentration not given here.
For assay [4], the target named is Single-stranded DNA-binding protein (Escherichia coli (strain K12)) (UniProt P0AGE0). Nature of the assay: E. coli SSB displacement from DNA, counter-screen for HCV NS3 helicase inhibitor project, biochemical, fluorescence polarization, NIH Clinical Collection (AID 743271; in the data active means inhibition above about 28%). To be noted: stronger effect = higher value, concentration not given here. For orientation: The purpose of a counterscreen is to sort out artefacts and off-target activity.

Assay [5] is described as follows: fluorescence interference in NS3h assay format, artefact control for HCV NS3 helicase inhibitor project, biochemical, NIH Clinical Collection (AID 743272).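 Further: HCV NS3 helicase with a Cy5 labelled single stranded DNA probe.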 As to conditions: fluorescence interference counterscreen, stronger effect = lower value.
Assay [6] in a line: stimulators of nuclear beta-catenin in C2C12, primary screen, imaging, WNT3A-conditioned medium, mouse C2C12, NPC library (AID 1117326; in the data active means nuclear beta-catenin stimulation mostly above about 4.2%, no sharp cut-off; inactive means mostly below about 10%). To be noted: stronger effect = higher value.
Assay [7] is described as follows: stimulators of insulin release from INS-1E, primary screen, cell-based, 5 mM glucose, NPC library (AID 1117329;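 active means compound raises insulin release from rat beta cells at 5 mM glucose, no numeric limit stated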). To be noted: rat INS-1E insulin secretion, at 10 µM, stronger effect = higher value.
The nature of assay [8]: growth inhibition of GSK3B-pretreated HCT116 cells – cell-based, CellTiter-Glo, 0.2 to 20 µM (AID 1117336;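 active means compounds lowering colon cancer cell viability after pretreatment blocking the GSK3B kinase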). As to conditions: HCT116 viability after GSK3B inhibitor, at 20 µM, stronger effect = higher value. For orientation: Cellular ATP, detected with luciferase, serves as a proxy for viable cell number.
The nature of assay [9]: inhibition of endothelial tube formation, primary screen, imaging, VEGF stimulated, CD31 staining, tube area, NPC library (AID 1117340;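 active means compound that reduces growth-factor-driven endothelial tube area in a mixed cell culture, no cutoff stated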). As to conditions: VEGF-stimulated ADSC/ECFC co-culture, at 10 µM, stronger effect = higher value.
Assay [10] is described as follows: glucagon-like peptide 1 release enhancers, primary assay, NCI-H716 cell line, NPC library (AID 1117341;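 active means compound raises GLP1 secretion from the human gut endocrine cells, with no numeric limit stated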). To be noted: NCI-H716 cells, at 10 µM, stronger effect = higher value.
A short description of assay [11]: HCT116 colon cancer cell growth inhibition, primary screen, CellTiter-Glo luminescence, NPC library (AID 1117342;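 active means compounds that lower survival of HCT116 colon cancer cells in the luminescence readout, no numeric limit stated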). As to conditions: at 20 µM (top of the series).
The nature of assay [12]: CellTiter-Glo luminescent readout of SW480 viability loss, NPC library primary (AID 1117343;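 active means compounds that lower viability of the colon cancer cells in the luminescence readout, with no numeric limit stated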). To be noted: CellTiter-Glo luminescence; at 20 µM (top of the series).
Assay [13] can be described thus: decreased DLD-1 cellular survival, CellTiter-Glo luminescent readout, NPC compound collection, primary HTS (AID 1117346;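 active means compounds that lower survival of DLD-1 colon cancer cells in the luminescence readout, no cutoff given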). As to conditions: DLD-1 viability, CellTiter-Glo luminescence; at 20 µM (top of the series).
The test system of assay [14] is Neuropilin-2 / VEGF-C interaction (human). Nature of the assay: inhibitors of NRP2–VEGF-C binding, biochemical, microplate binding format, z-score (AID 743281). As to conditions: microplate NRP2/VEGF-C binding assay; stronger effect = lower value.

“And” between values parts separate entries of the source, which are not always exact repeats. Equal values may be shown once. The source made the active and inactive calls. Unless noted, how the calls were made is not given here.

By viability is commonly meant a read-out of living cells in per cent, often relative to untreated cells. A word on the inhibition: it is the change of the read-out against control, counted positive when it falls.

Turning to `NS(=O)(=O)Cc1noc2ccccc12`, the parasite load remaining in assay [1] was 75.4% (inactive) and 46.4% (inactive). For the same molecule, in assay [1], the viability is 89.2% and 110%. The fluorescence ratio in [2] and in assay [5] was 1 (inactive) throughout. In addition, the inhibition in [3] is -6.82% (inactive); in [4] it was -4.29% (inactive). Further, the nuclear beta-catenin stimulation in assay [6] (at 10 µM) was 0.1% (inactive); in assay [6] (stimulation, at 2 µM), 0.4%. Also, the insulin secretion stimulation in assay [7] was -1.7% (inactive). Besides, the viability decrease in [8] was -1.75% (inactive). Also, the tube area decrease in [9] is 3.7% (inactive). Moreover, the GLP1 secretion stimulation in [10] was 2.1% (inactive). For the same molecule, the inhibition of viability in assay [11] was 4.9% (inactive). For the same molecule, the viability decrease (inhibition) is 44.2% (inactive) in assay [12] and 24.9% (inactive) in assay [13].
As to `Cc1c(O)cccc1C(=O)N[C@@H](CSc1ccccc1)[C@H](O)CN1C[C@H]2CCCC[C@H]2C[C@H]1C(=O)NC(C)(C)C`, the parasite load remaining in [1] was 23.1% (inactive) and 3.4% (inactive). Besides, in assay [1], the viability is 69.9% and 65.5%. The fluorescence ratio is 0.95 (inactive) in [2] and 0.94 (inactive) in [5]. The results for the inhibition in assay [3] and in assay [4] were -4.36% (inactive) and 2.98% (inactive), respectively. Also, the z-score in [14] was 0.175 (inactive). In addition, the nuclear beta-catenin stimulation is 2.3% (inactive) in assay [6] (at 10 µM) and -1.9% in assay [6] (stimulation, at 2 µM). Also, the insulin secretion stimulation in assay [7] is 2.3% (inactive). Also, in assay [8], the viability decrease is 117% (active). For the same molecule, the tube area decrease in assay [9] was 67.1% (active). Further, the GLP1 secretion stimulation in assay [10] was 7.9% (inactive). Further, the inhibition of viability in [11] is 124% (active). The viability decrease (inhibition) in [12] was 158% (active); in assay [13], 100% (active).
With `COc1cc(OC)c(C(=O)CCCN2CCCC2)c(OC)c1`, the parasite load remaining in [1] was 144% (inactive) and 82.2% (inactive) and 102% (inactive). The viability in [1] was 95.2% and 73.3% and 68.5%. The figures for the fluorescence ratio in assay [2] and in assay [5] were 1.02 (inactive) and 0.97 (inactive), respectively. Moreover, the inhibition in [3] is -3.56% (inactive); in assay [4], -3.95% (inactive). Further, in assay [14], the z-score is -0.505 (inactive). For the same molecule, the nuclear beta-catenin stimulation in assay [6] (at 10 µM) is 1.1% (inactive); in [6] (stimulation, at 2 µM), 0.3%. Moreover, in assay [7], the insulin secretion stimulation is -1% (inactive). In [8], the viability decrease was -39.3% (inactive). For the same molecule, the tube area decrease in assay [9] was 17.2% (inactive). In assay [10], the GLP1 secretion stimulation is 0.3% (inactive). For the same molecule, the inhibition of viability in assay [11] was -8% (inactive). Besides, the results for the viability decrease (inhibition) in [12] and in assay [13] were 0.7% (inactive) and -31.7% (inactive), respectively.
Regarding `NC1CCN(c2nc3c(cc2F)c(=O)c(C(=O)O)cn3-c2ccc(F)cc2F)C1` (centres undefined), the parasite load remaining in assay [1] is 96.2% (inactive) and 26.3% (inactive). Besides, the viability in assay [1] was 82.6% and 76%. Besides, the fluorescence ratio was 0.97 (inactive) in assay [2] and 0.98 (inactive) in [5]. Further, the inhibition was -5.15% (inactive) in assay [3] and 9.91% (inactive) in [4]. Also, the z-score in [14] was -1.29 (inactive). For the same molecule, the nuclear beta-catenin stimulation is 1% (inactive) in assay [6] (at 10 µM) and 0.1% in assay [6] (stimulation, at 2 µM). For the same molecule, the insulin secretion stimulation in assay [7] was 3.3% (inactive). Further, in [8], the viability decrease was 24.4% (inactive). In assay [9], the tube area decrease was 3.6% (inactive). For the same molecule, the GLP1 secretion stimulation in assay [10] is 2.2% (inactive). Also, in assay [11], the inhibition of viability was -9.3% (inactive). Besides, the viability decrease (inhibition) in assay [12] was -19.3% (inactive); in [13], -39.1% (inactive).
Turning to `CC(C)(O)c1ccccc1CC[C@@H](SCC1(CC(=O)O)CC1)c1cccc(/C=C/c2ccc3ccc(Cl)cc3n2)c1`, the parasite load remaining in assay [1] is 105% (inactive) and 55% (inactive). Besides, the viability in [1] was 73.6% and 151%. Further, the values for the fluorescence ratio in assay [2] and in assay [5] were 0.98 (inactive) and 1.03 (inactive), respectively. Moreover, the inhibition was 6.73% (inactive) in [3] and 4.52% (inactive) in assay [4]. Also, the z-score in [14] is -0.15 (inactive). Further, the nuclear beta-catenin stimulation in assay [6] (at 10 µM) was 9.7% (inactive); in assay [6] (stimulation, at 2 µM), -0.2%. Moreover, the insulin secretion stimulation in [7] is 1.4% (inactive). The viability decrease in assay [8] is 111% (active). For the same molecule, in assay [9], the tube area decrease was -7.2% (inactive). Also, in [10], the GLP1 secretion stimulation is 80.8% (active). Also, in assay [11], the inhibition of viability is 114% (active). Moreover, the viability decrease (inhibition) was 133% (active) in assay [12] and 102% (active) in assay [13].
